# According to PubChem BioAssay AID1159580 (chemical genetic matrix, 2015):
# The whole screen tested about 5,500 compounds, of which about 2,000 (36%) were called active. About 18% were inconclusive and are not listed. Some of the results follow. A number with no mark means an inactive call. No stated cut-off is given here; in the data, active means normalized growth mostly below about 0.91 (no sharp cut-off); inconclusive means no clear call, values can overlap the other calls; inactive means mostly above about 0.92.
# Test: chemical genetic growth profiling, strain panel (AID 1159580);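 further: tested at 20 µM; growth read once vehicle control cultures reached saturation at 30 °C; 1 = growth at the plate median or of vehicle wells; lower values mean less growth of the strain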
# Settings: S. cerevisiae deletion strains, growth OD
compound,measurement,setting,value
COc1cc(NC(=S)NNS(=O)(=O)c2ccc(C)cc2)c(OC)cc1Cl,normalized growth,"locus YAR019C, strain CDC15, hits give low values",0.982
same,normalized growth,"locus YBL105C, strain PKC1, hits give low values",0.974
same,normalized growth,"locus YBR135W, strain CKS1, hits give low values",0.978
same,normalized growth,"locus YBR136W, strain MEC1, hits give low values",0.971
same,normalized growth,"locus YBR160W, strain CDC28, hits give low values",0.984
same,normalized growth,"locus YDL017W, strain CDC7, hits give low values",0.984
same,normalized growth,"locus YDL028C, strain MPS1, hits give low values",0.982
same,normalized growth,"locus YDL101C, strain DUN1, hits give low values",0.976
same,normalized growth,"locus YDL108W, strain KIN28, hits give low values",0.984
same,normalized growth,"locus YDL132W, strain cdc53, hits give low values",0.974
same,normalized growth,"locus YDL214C, strain PRR2, hits give low values",0.939
same,normalized growth,"locus YDR052C, strain DBF4, hits give low values",0.986
same,normalized growth,"locus YDR054C, strain cdc34, hits give low values",0.949
same,normalized growth,"locus YDR226W, strain ADK1, hits give low values",0.974
same,normalized growth,"locus YDR477W, strain SNF1, hits give low values",0.933
same,normalized growth,"locus YER123W, strain YCK3, hits give low values",0.921
same,normalized growth,"locus YER133W, strain GLC7, hits give low values",0.953
same,normalized growth,"locus YFL009W, strain cdc4, hits give low values",0.982
same,normalized growth,"locus YFL029C, strain CAK1, hits give low values",0.976
same,normalized growth,"locus YFR003C, strain YPI1, hits give low values",0.985
same,normalized growth,"locus YFR019W, strain FAB1, hits give low values",0.955
same,normalized growth,"locus YFR028C, strain CDC14, hits give low values",0.968
same,normalized growth,"locus YGR040W, strain KSS1, hits give low values",0.942
same,normalized growth,"locus YGR052W, strain FMP48, hits give low values",1.06
same,normalized growth,"locus YGR092W, strain DBF2, hits give low values",1.01
same,normalized growth,"locus YHR030C, strain SLT2, hits give low values",0.858
same,normalized growth,"locus YHR079C, strain IRE1, hits give low values",0.997
same,normalized growth,"locus YHR082C, strain KSP1, hits give low values",1.02
same,normalized growth,"locus YHR205W, strain SCH9, hits give low values",0.961
same,normalized growth,"locus YIL147C, strain SLN1, hits give low values",0.986
same,normalized growth,"locus YJL095W, strain BCK1, hits give low values",0.927
same,normalized growth,"locus YJL128C, strain PBS2, hits give low values",0.966
same,normalized growth,"locus YJL157C, strain FAR1, hits give low values",0.975
same,normalized growth,"locus YJR016C, strain ILV3, hits give low values",0.977
same,normalized growth,"locus YJR066W, strain TOR1 (second series), hits give low values",0.955
same,normalized growth,"locus YJR066W, strain TOR1, hits give low values",0.97
same,normalized growth,"locus YKL048C, strain ELM1, hits give low values",0.953
same,normalized growth,"locus YKL067W, strain YNK1, hits give low values",0.94
same,normalized growth,"locus YKL101W, strain HSL1, hits give low values",0.935
same,normalized growth,"locus YKL193C, strain SDS22, hits give low values",0.97
same,normalized growth,"locus YKL203C, strain TOR2, hits give low values",1
same,normalized growth,"locus YLR113W, strain HOG1, hits give low values",0.849 (active)
same,normalized growth,"locus YLR133W, strain CKI1, hits give low values",0.947
same,normalized growth,"locus YLR403W, strain SFP1, hits give low values",0.959
same,normalized growth,"locus YML070W, strain DAK1, hits give low values",0.942
same,normalized growth,"locus YMR001C, strain CDC5, hits give low values",0.979
same,normalized growth,"locus YMR205C, strain PFK2 (second series), hits give low values",0.947
same,normalized growth,"locus YMR277W, strain FCP1, hits give low values",0.963
same,normalized growth,"locus YNL006W, strain LST8, hits give low values",0.986
same,normalized growth,"locus YNL020C, strain ARK1, hits give low values",0.96
same,normalized growth,"locus YNL161W, strain CBK1, hits give low values",0.984
same,normalized growth,"locus YNL183C, strain NPR1, hits give low values",0.939
same,normalized growth,"locus YNL207W, strain RIO2, hits give low values",0.981
same,normalized growth,"locus YNL222W, strain SSU72, hits give low values",0.973
same,normalized growth,"locus YNL307C, strain MCK1 (second series), hits give low values",0.941
same,normalized growth,"locus YOL078W, strain AVO1, hits give low values",0.971
same,normalized growth,"locus YOL136C, strain PFK27, hits give low values",0.929
same,normalized growth,"locus YOR061W, strain CKA2, hits give low values",0.967
same,normalized growth,"locus YOR119C, strain RIO1, hits give low values",1.05
same,normalized growth,"locus YOR231W, strain MKK1, hits give low values",0.994
same,normalized growth,"locus YOR329C, strain SCD5, hits give low values",0.984
same,normalized growth,"locus YPL031C, strain PHO85, hits give low values",0.95
same,normalized growth,"locus YPL153C, strain RAD53, hits give low values",0.95
same,normalized growth,"locus YPL204W, strain HRR25, hits give low values",0.92
same,normalized growth,"locus YPL209C, strain IPL1, hits give low values",0.972
same,normalized growth,"locus YPL256C, strain CLN2, hits give low values",0.886
same,normalized growth,"locus YPR025C, strain CCL1, hits give low values",0.972
same,normalized growth,"locus YPR106W, strain ISR1, hits give low values",0.977
same,normalized growth,"locus YPR111W, strain DBF20, hits give low values",0.951
same,normalized growth,"strain NNK1, hits give low values",0.972
same,normalized growth,"strain TSCII, hits give low values",0.98
